Source: PubChem BioAssay
TLR9-MyD88 block: inhibitors of TLR9-MyD88 association in cells, primary screen, cell-based, CHO, BLA complementation, fluorescence. Toll-like receptor 9 (Homo sapiens) + Myeloid differentiation primary response protein …. CCF4 FRET ratio. inhibition, % at 4.98 µM. 340,000 tested, 0.21% active. AID 504734, 2011;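 active means inhibition above the mean over all tested compounds plus 3 SD, cut at about 21% in these data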;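 further: 0% = DMSO only wells and 100% = clavulanate BLA inhibitor control wells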
TLR4-MyD88 BLA: inhibitors of TLR4-MyD88 association in cells, primary screen, cell-based, HeLa CL3-4, BLA complementation, FRET ratio; Toll-like receptor 4 (Homo sapiens) + Myeloid differentiation primary response protein …; HeLa CL3-4 TLR4/MyD88 BLA complementation; inhibition, % at 8.4 µM; 200,000 tested, 0.18% active; AID 861, 2007; in the data active means inhibition above about 25%;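 further: 0% = vehicle and 100% = reference inhibitor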
NOD2-RIPK2 inh: NOD2-RIPK2 binding disruptors in cells, primary screen, fluorescence, CHO cells, BLA complementation; Receptor-interacting serine/threonine-protein kinase 2 (Homo sapiens), O43353; CCF4 ratio; inhibition, % at 4.98 µM; 360,000 tested, 0.38% active; AID 624267, 2012; in the data active means inhibition above about 21%;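 further: 0% = vehicle only and 100% = reference blocker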
Granule exo inh: LAMP-1 surface exposure blockers, TALL-104 cells – cell-based, flow cytometry, MLPCN library, primary screen | TALL-104 LAMP-1 surface exposure; cells stimulated with thapsigargin and PMA | inhibition, % at 10 µM | 360,000 tested, 0.66% active | AID 651702, 2012;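 active means inhibition above about 55%, limit read from the data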
B2AR ag: beta2AR agonists driving receptor internalization, primary screen, cell-based, FAP fluorogen, flow cytometry; response, % (test concentration not listed); Am2.2-beta2AR cells; Beta-2 adrenergic receptor (Homo sapiens), P07550; 340,000 tested, 0.43% active;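 active means response above a set limit, near 3 SD of response in nonfluorescent compounds, cut at about 42% in these data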
ABHD5-PLIN5 inh: ABHD5-PLIN5 interaction inhibitors, primary screen, cell lysate, split luciferase complementation, luminescence; inhibition, % at 4 µM; 360,000 tested, 0.78% active; Split G. princeps luciferase complementation, 4 h; Perilipin-5 (Homo sapiens) + 1-acylglycerol-3-phosphate O-acyltransferase ABHD5 (Homo …; AID 602281, 2012;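 active means inhibition above the mean inhibition across every tested compound plus 3 SD, cut at about 22% in these data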;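 further: 0% = DMSO only wells and the 100% control is not disclosed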
Target sequence (Q00G26 whole entry, looked up): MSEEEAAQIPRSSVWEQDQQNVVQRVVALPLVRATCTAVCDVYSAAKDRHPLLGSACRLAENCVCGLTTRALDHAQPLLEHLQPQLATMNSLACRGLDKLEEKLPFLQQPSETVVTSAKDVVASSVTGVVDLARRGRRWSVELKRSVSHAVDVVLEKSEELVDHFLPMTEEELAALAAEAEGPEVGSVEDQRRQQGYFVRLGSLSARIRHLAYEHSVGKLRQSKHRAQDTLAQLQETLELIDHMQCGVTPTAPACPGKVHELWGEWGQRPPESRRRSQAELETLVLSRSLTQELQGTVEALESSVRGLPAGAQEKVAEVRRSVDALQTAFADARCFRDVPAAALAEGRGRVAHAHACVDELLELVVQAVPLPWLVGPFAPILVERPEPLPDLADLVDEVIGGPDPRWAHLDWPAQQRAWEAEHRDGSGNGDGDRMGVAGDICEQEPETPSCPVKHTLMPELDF
Target sequence (Q8WTS1 whole entry, looked up): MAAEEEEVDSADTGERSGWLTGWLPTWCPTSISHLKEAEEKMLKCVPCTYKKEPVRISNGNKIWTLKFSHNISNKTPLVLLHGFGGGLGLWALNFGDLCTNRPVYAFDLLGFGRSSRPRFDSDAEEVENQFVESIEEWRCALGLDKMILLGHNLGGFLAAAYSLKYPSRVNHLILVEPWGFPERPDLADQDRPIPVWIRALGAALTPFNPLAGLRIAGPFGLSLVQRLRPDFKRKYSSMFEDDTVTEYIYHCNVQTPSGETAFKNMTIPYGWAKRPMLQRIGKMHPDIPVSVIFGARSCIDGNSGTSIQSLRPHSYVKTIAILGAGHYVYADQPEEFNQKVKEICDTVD
Beta2AR ag CP1: beta2AR agonists via receptor internalization, confirmation, cell-based, FAP fluorogen, flow cytometry, single point, cherry pick 1. Am2.2-beta2AR cells, FAP surface receptor; active compounds read low. shares compounds with B2AR ag. percent response (surface receptor), % at 10 µM. 1,100 tested, 25% active;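 active means surface receptor percent response at or below 58%, roughly 3 SD from nonfluorescent compounds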
B2AR FAP counter: counter-screen for beta-2AR agonists: fluorescence in Am2.2 cells | shares compounds with B2AR ag | FAP fluorogen flow cytometry, fluorescence counterscreen; active compounds read low | calls only at 10 µM | 1,100 tested, under 10 active;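 active means percent response below a set limit in fluorescence channel 1 and below 50% in channel 8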
An asterisk follows results filed as active. In the library only some 2% were active in any assay of this set; here they are far more common.

`CC1(C(=O)NCc2ccccc2)CN(S(C)(=O)=O)CC(=O)N1CCc1ccc(O)cc1` (configuration not stated) gave NOD2-RIPK2 inh 1, Granule exo inh 8 and ABHD5-PLIN5 inh 3.
`Cc1ccccc1N1CCN(c2ncnc3c2cnn3Cc2ccc(Cl)cc2)CC1` gave TLR9-MyD88 block 7, TLR4-MyD88 BLA 4, NOD2-RIPK2 inh -6, Granule exo inh -3, B2AR ag 44*, ABHD5-PLIN5 inh -2, Beta2AR ag CP1 98 and B2AR FAP counter inactive.
O=C(N/N=C1\CCSc2ccc(F)cc21)c1cccnc1 was read as TLR9-MyD88 block 5, TLR4-MyD88 BLA -7, NOD2-RIPK2 inh -5, Granule exo inh -1, B2AR ag 5 and ABHD5-PLIN5 inh 2.
Screening COCCn1c(=S)[nH]c2ccc(N(C)C)cc2c1=O returned TLR9-MyD88 block -1, TLR4-MyD88 BLA 5, NOD2-RIPK2 inh -2, Granule exo inh 0, B2AR ag 45*, ABHD5-PLIN5 inh -5, Beta2AR ag CP1 122 and B2AR FAP counter inactive.
For CCOc1ccccc1-c1cnc(NC)cn1 the results were NOD2-RIPK2 inh -1, Granule exo inh -11 and ABHD5-PLIN5 inh 1.
Screening O=C(Nc1cccc(-c2nc3ccccc3s2)c1)c1cccs1 returned TLR9-MyD88 block 13, TLR4-MyD88 BLA -1, NOD2-RIPK2 inh 1, Granule exo inh 8, B2AR ag 52*, ABHD5-PLIN5 inh 4, Beta2AR ag CP1 46* and B2AR FAP counter inactive.
For Cc1ccc(Sc2ncccc2COC(=O)Nc2c(C)cccc2C)cc1 the results were TLR9-MyD88 block -11, TLR4-MyD88 BLA -6, NOD2-RIPK2 inh -4, Granule exo inh inconclusive, B2AR ag 63*, ABHD5-PLIN5 inh -4, Beta2AR ag CP1 118 and B2AR FAP counter inactive.
Screening C[n+]1ccccc1/C=C1\Sc2ccccc2N1CCO returned TLR9-MyD88 block 5, NOD2-RIPK2 inh 4, Granule exo inh 1, B2AR ag -7 and ABHD5-PLIN5 inh 9.
`COc1cc(/C=C2/C(=O)NN(c3cccc(F)c3)C2=O)ccc1OC(=O)c1ccco1` gave TLR9-MyD88 block 5, TLR4-MyD88 BLA -14, NOD2-RIPK2 inh -9, Granule exo inh 0, B2AR ag 47*, ABHD5-PLIN5 inh -4, Beta2AR ag CP1 114 and B2AR FAP counter inactive.
Screening COc1ccc(N2C(=O)c3ccccc3NC(=O)C2C(=O)NCc2ccco2)cc1 (configuration not stated) returned NOD2-RIPK2 inh -1, Granule exo inh 0 and ABHD5-PLIN5 inh 6.
COc1ccc(OC)c(S(=O)(=O)N(C)CC(=O)N2CCN(c3cccc(Cl)c3)CC2)c1 was read as TLR9-MyD88 block 0, TLR4-MyD88 BLA -5, NOD2-RIPK2 inh 9, Granule exo inh 0, B2AR ag -5, ABHD5-PLIN5 inh 2, Beta2AR ag CP1 131 and B2AR FAP counter inactive.
`CN1CCN(C(=O)C2=C[C@@H](c3coc4ccccc4c3=O)C[C@@H](OCCCCO)O2)CC1` gave TLR9-MyD88 block 8, TLR4-MyD88 BLA -4, NOD2-RIPK2 inh -4, Granule exo inh -6, B2AR ag -5 and ABHD5-PLIN5 inh 13.
